Measurements as given in PubChem BioAssay (NCI).
Several values for one entry are separate records, joined by “and”; a condition that tells them apart may be missing. Equal entries are not always repeated. This is part of a sample that, as a whole, favours compounds with a hit. Of some 83,000 tested, about 20% had one in any assay.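 96-well plates, one dose, 48 hours. Percent growth reported; active if below 10.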 Activity calls are given as the source filed them.

Experiments:
Experiment in all cases: NCI-60 one-dose screen, 48 h (100 = growth as untreated, 0 = no growth, -100 = all killed)
Conditions in all cases: 10 µM
HOP-92 NSCLC = system: HOP-92 NSCLC
K-562 leukemia = system: K-562 leukemia
RXF 393 renal = system: RXF 393 renal
UACC-257 melanoma = system: UACC-257 melanoma
SK-MEL-2 melanoma = system: SK-MEL-2 melanoma
SN12C renal = system: SN12C renal
TK-10 renal = system: TK-10 renal
CAKI-1 renal = system: CAKI-1 renal
RPMI-8226 leukemia = system: RPMI-8226 leukemia
OVCAR-3 ovarian = system: OVCAR-3 ovarian
BT-549 breast = system: BT-549 breast
MDA-MB-435 melanoma = system: MDA-MB-435 melanoma
HCC-2998 colon = system: HCC-2998 colon

SMILES | growth (HOP-92 NSCLC) | growth (K-562 leukemia) | growth (RXF 393 renal) | growth (UACC-257 melanoma) | growth (SK-MEL-2 melanoma) | growth (SN12C renal) | growth (TK-10 renal) | growth (CAKI-1 renal) | growth (RPMI-8226 leukemia) | growth (OVCAR-3 ovarian) | growth (BT-549 breast) | growth (MDA-MB-435 melanoma) | growth (HCC-2998 colon)
C/C=C/CC(C)C(O)[C@H](NC(=O)[C@@H]1CCCN1C(=O)C(C)(C)NC(=O)CCCCCCCCC)C(=O)N[C@@](C)(CC)C(=O)N[C@@H](CCC(N)=O)C(=O)N[C@H](CCC(N)=O)C(=O)NC(C)(C)C(=O)N[C@@](C)(CC)C(=O)N[C@@H](CCC(N)=O)C(=O)N[C@H](CC(C)C)C(=O)N[C@H](CO)CC(C)C (some centres not stated) | 91.5% (inactive) and -58.8% (active) | 90.4% (inactive) and 4.32% (active) | 129% (inactive) and -75.3% (active) | 108% (inactive) and -83% (active) | 121% (inactive) and -72.1% (active) | 101% (inactive) and -44.1% (active) | 108% (inactive) and -53.4% (active) | 99.7% (inactive) and -21.7% (active) | 103% (inactive) and -46.2% (active) | 8.27% (active) | -79.6% (active) | 105% (inactive) and -93.7% (active) | 116% (inactive) and -19.6% (active)
CN(CCF)/N=N/c1nc[nH]c1C(N)=O | 77.9% (inactive) | 22.2% (inactive) | 76.6% (inactive) | 53.8% (inactive) | -20.9% (active) | 48.4% (inactive) | 25.2% (inactive) | 14.1% (inactive) | 25.5% (inactive) | – | 85.8% (inactive) | 39.6% (inactive) | 38.7% (inactive)
CC1=C2C(=C[C@@](C)(COS(C)(=O)=O)[C@@H]2O)C(=O)[C@](C)(O)C12CC2 | -15.5% (active) | 3.56% (active) | -78.1% (active) | 0.386% (active) | -39.5% (active) | 13.8% (inactive) | 5.33% (active) | -31.5% (active) | – | 7.64% (active) | -15.9% (active) | – | -25.7% (active)
CC1=C2C(=C[C@@](C)(COC(=O)c3ccc(S(=O)(=O)F)cc3)[C@@H]2O)C(=O)[C@](C)(O)C12CC2 | – | 6.74% (active) | -88.8% (active) | -52.7% (active) | – | -2.35% (active) | -6.77% (active) | -0.688% (active) | 89.7% (inactive) | – | -88.2% (active) | -72.2% (active) | -50.6% (active)
COC1[C@@H]2C[C@H]3C(C)(C)O[C@@](C/C=C(/C)C(=O)O)(C2=O)[C@]32Oc3c(CC=C(C)C)c4c(c(O)c3C(=O)[C@H]12)C=CC(C)(C)O4 (some centres not stated) | -36.4% (active) | 2.55% (active) | -81.1% (active) | -48.2% (active) | -65.5% (active) | -16.7% (active) | – | – | -17% (active) | -90.6% (active) | -3.07% (active) | -58.2% (active) | -81.9% (active)
COC(=O)[C@H]1[C@@H](O)[C@@]2(O)c3c(OC)cc(OC)cc3O[C@@]2(c2ccc(OC)cc2)[C@@H]1c1ccccc1 | -12.5% (active) | 2.1% (active) | -20.3% (active) | – | -45.5% (active) | -11.5% (active) | -11.9% (active) | -6.21% (active) | -9.7% (active) | -9.22% (active) | -17.5% (active) | -11.1% (active) | 0.34% (active)
C/C=C/CC(C)C(O)[C@H](NC(=O)[C@@H]1CCCN1C(=O)C(C)(C)NC(=O)CCCCCCC)C(=O)N[C@@](C)(CC)C(=O)N[C@@H](CCC(N)=O)C(=O)N[C@H](CCC(N)=O)C(=O)NC(C)(C)C(=O)NC(C)(C)C(=O)N[C@@H](CCC(N)=O)C(=O)N[C@H](CC(C)C)C(=O)N[C@H](CO)CC(C)C (some centres not stated) | 106% (inactive) and 29.4% (inactive) | 101% (inactive) and 6.14% (active) | 112% (inactive) and -10.7% (active) | 106% (inactive) and -33.7% (active) | 115% (inactive) and 34% (inactive) | 102% (inactive) and 9.5% (active) | 115% (inactive) and 28.2% (inactive) | 101% (inactive) and 28.5% (inactive) | 105% (inactive) and -9.85% (active) | 113% (inactive) and 23.8% (inactive) | 118% (inactive) and -60.9% (active) | 104% (inactive) and -47.4% (active) | 114% (inactive) and 24% (inactive)
